PubChem BioAssay (EPA / NIEHS)
Where “and” joins values, the source holds several entries; their conditions need not be identical. Equal entries are not always repeated. Inconclusive results are not listed. Calls of active or inactive are those of the source. Rule for the calls, unless noted: active = hit-call score of the fitted dose curve at least 0.9, where 1 is the maximum; inactive = score below 0.9.

Columns and labels:
[1] = target: Retinoic acid receptor RXR-alpha (Homo sapiens) (UniProt P19793); test: ATG_RXRa_TRANS: Attagene TRANS-FACTORIAL HepG2 Assay for human Retinoid X Receptor alpha (RXRa) (AID 2283012; active = hit-call score of the fitted dose curve at least 0.9, where 1 is the maximum)
Summary of the method: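 Read-out: fluorescent reporter-transcript fragments quantified by capillary electrophoresis after RT-PCR. Transiently transfected HepG2 cells carrying GAL4-UAS reporters and NR-GAL4 chimeras were exposed to chemical for 24 h; activity scored as increase over DMSO.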

[2] = target: human Retinoid X Receptor beta (RXRb), RXRB (gene 6257) (UniProt P28702); test: ATG_RXRb_TRANS: Attagene TRANS-FACTORIAL HepG2 Assay for human Retinoid X Receptor beta (RXRb) (AID 2283013; active = hit-call score of the fitted dose curve at least 0.9, where 1 is the maximum)
Summary of the method: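 Read-out: reporter mRNA induction via RT-PCR plus capillary electrophoresis fluorescence, analysed as signal increase relative to DMSO. Cells were human HepG2, transiently transfected with GAL4-UAS reporter constructs and chimeric receptor-Gal4 fusions, dosed for 24 h.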

[3] = read-out: E-selectin (Homo sapiens) (UniProt P16581); test: BSK_3C_Eselectin: BioMAP Diversity Plus: 3C Assay for Eselectin Biomarker Activity (AID 2283015); settings: primary human endothelial cells (HUVEC); actives raise or lower the signal
Summary of the method: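 Primary human umbilical vein endothelial cells (3C system) were dosed with chemical and cell-surface E-selectin measured by ELISA 24 h later. Bidirectional curve fitting used DMSO as negative control and baseline.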

[4] = read-out: Interleukin-1 alpha (IL1a), IL1A (gene 3552); test: BSK_BE3C_IL1a: BioMAP Diversity Plus: BE3C Assay for Interleukin-1 alpha (IL1a) Biomarker Activity (AID 2283016); settings: primary human bronchial epithelial cells; actives raise or lower the signal
Summary of the method: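 ELISA read-out of IL-1a from human lung bronchial epithelial primary cells, 24 h post-dose. Gain or loss of signal fitted relative to DMSO negative control.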

[5] = read-out: Monocyte Chemoattractant Protein-1 (MCP1), CCL2 (gene 6347); test: BSK_3C_MCP1: BioMAP Diversity Plus: 3C Assay for Monocyte Chemoattractant Protein-1 (MCP1) Biomarker Activity (AID 2283017); settings: primary human endothelial cells (HUVEC); actives raise or lower the signal
Summary of the method: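 Primary human umbilical vein endothelial cells (3C system) were exposed to test chemical for 24 h, after which MCP-1 was quantified by ELISA. Activity was fitted bidirectionally against DMSO as negative control and baseline.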

[6] = read-out: Monocyte Chemoattractant Protein-1 (MCP1), CCL2 (gene 6347); test: BSK_4H_MCP1: BioMAP Diversity Plus: 4H Assay for Monocyte Chemoattractant Protein-1 (MCP1) Biomarker Activity (AID 2283018); settings: primary human endothelial cells (HUVEC); actives raise or lower the signal
Summary of the method: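 HUVEC primary cells, 24 h post-dose, MCP-1 by ELISA. Gain or loss of signal fitted bidirectionally vs DMSO baseline. Cytotoxicity: SRB stain (0.1% after 10% TCA fixation), read 560 nm, parallel cultures.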

[7] = read-out: Human Leukocyte Antigen - DR isotype (HLADR), HLA-DRA (gene 3122); test: BSK_3C_HLADR: BioMAP Diversity Plus: 3C Assay for Human Leukocyte Antigen - DR isotype (HLADR) Biomarker Activity (AID 2283019); settings: primary human endothelial cells (HUVEC); actives raise or lower the signal
Summary of the method: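 Primary human umbilical vein endothelial cells (3C system) were dosed with compound and cell-surface HLA-DR was quantified by ELISA at 24 h. Activity was fitted bidirectionally against DMSO as negative control and baseline.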

[8] = read-out: Interleukin-8 (IL8), CXCL8 (gene 3576); test: BSK_3C_IL8: BioMAP Diversity Plus: 3C Assay for Interleukin-8 (IL8) Biomarker Activity (AID 2283020); settings: primary human endothelial cells (HUVEC); actives raise or lower the signal
Summary of the method: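 HUVEC, 3C stimulation; 24 h compound exposure; IL-8 read by ELISA; gain or loss of signal fitted relative to DMSO control.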

[9] = target: human Thyroid Receptor alpha (THRa1), THRA (gene 7067) (UniProt P10827); test: ATG_THRa1_TRANS: Attagene TRANS-FACTORIAL HepG2 Assay for human Thyroid Receptor alpha (THRa1) (AID 2283014; active = hit-call score of the fitted dose curve at least 0.9, where 1 is the maximum)
Summary of the method: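 HepG2 cells transiently transfected with multiplexed GAL4-UAS reporter units for exogenous chimeric THRa1-Gal4; reporter mRNA measured 24 h after dosing by RT-PCR, 6-FAM labelling, HpaI digestion and capillary electrophoresis. Gain-of-signal fitted versus DMSO baseline.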

[10] = target: human RAR-related Orphan Receptor gamma (RORg), RORC (gene 6097) (UniProt P51449); test: ATG_RORg_TRANS: Attagene TRANS-FACTORIAL HepG2 Assay for human RAR-related Orphan Receptor gamma (RORg) (AID 2283011; active = hit-call score of the fitted dose curve at least 0.9, where 1 is the maximum)
Summary of the method: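 Readout: reporter transcript induction (RT-PCR, fluorescent primer extension, capillary electrophoresis) after 24 h compound exposure of transiently transfected HepG2 cells carrying a RORg-Gal4 chimera and GAL4-UAS reporters; DMSO served as baseline, with increasing signal fitted.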

Measured: AC50

Sequence of Retinoic acid receptor RXR-alpha (Homo sapiens) (P19793 whole entry, looked up, the tested form may be a part): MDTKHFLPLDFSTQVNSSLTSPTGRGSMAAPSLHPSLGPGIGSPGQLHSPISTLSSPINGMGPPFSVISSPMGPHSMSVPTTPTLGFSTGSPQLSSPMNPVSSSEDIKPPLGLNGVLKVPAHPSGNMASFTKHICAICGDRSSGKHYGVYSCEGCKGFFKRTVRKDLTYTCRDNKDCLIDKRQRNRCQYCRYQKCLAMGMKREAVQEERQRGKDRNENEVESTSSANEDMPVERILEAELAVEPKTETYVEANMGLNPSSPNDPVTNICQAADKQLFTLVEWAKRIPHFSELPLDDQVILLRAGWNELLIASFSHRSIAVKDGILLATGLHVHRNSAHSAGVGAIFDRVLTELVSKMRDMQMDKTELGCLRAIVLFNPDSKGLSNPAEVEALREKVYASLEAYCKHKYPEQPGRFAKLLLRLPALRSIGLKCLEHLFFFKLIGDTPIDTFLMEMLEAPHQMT
Sequence of human Thyroid Receptor alpha (THRa1), THRA (gene 7067) (P10827 whole entry, looked up, the tested form may be a part): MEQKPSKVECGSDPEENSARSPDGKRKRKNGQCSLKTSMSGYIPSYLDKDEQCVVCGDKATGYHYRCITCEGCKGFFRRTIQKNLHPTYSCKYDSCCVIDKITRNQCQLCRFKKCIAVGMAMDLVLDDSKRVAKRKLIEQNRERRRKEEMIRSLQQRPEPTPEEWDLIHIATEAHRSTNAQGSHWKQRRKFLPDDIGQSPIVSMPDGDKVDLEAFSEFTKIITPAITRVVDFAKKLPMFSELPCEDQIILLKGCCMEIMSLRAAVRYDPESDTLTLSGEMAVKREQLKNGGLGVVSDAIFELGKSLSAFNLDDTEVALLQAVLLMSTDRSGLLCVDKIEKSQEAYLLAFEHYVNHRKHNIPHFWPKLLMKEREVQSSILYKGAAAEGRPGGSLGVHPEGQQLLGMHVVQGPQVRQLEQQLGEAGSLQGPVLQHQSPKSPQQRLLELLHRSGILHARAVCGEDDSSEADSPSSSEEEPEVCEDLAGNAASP
Sequence of human Retinoid X Receptor beta (RXRb), RXRB (gene 6257) (P28702 whole entry, looked up, the tested form may be a part): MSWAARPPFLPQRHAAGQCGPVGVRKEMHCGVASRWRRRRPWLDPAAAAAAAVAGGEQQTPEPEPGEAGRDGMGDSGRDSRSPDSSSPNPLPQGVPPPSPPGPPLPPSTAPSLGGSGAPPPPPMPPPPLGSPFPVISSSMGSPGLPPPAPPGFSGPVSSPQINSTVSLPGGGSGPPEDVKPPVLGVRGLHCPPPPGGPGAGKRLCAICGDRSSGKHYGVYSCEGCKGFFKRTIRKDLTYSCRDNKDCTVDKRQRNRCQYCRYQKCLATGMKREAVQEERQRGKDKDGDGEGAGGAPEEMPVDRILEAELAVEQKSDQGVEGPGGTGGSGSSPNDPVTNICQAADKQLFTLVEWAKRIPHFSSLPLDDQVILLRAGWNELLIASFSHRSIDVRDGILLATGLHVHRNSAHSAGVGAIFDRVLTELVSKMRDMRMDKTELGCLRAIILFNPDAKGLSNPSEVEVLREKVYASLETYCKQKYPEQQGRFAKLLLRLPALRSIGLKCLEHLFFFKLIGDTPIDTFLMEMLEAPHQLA
Sequence of E-selectin (Homo sapiens) (P16581 whole entry, looked up): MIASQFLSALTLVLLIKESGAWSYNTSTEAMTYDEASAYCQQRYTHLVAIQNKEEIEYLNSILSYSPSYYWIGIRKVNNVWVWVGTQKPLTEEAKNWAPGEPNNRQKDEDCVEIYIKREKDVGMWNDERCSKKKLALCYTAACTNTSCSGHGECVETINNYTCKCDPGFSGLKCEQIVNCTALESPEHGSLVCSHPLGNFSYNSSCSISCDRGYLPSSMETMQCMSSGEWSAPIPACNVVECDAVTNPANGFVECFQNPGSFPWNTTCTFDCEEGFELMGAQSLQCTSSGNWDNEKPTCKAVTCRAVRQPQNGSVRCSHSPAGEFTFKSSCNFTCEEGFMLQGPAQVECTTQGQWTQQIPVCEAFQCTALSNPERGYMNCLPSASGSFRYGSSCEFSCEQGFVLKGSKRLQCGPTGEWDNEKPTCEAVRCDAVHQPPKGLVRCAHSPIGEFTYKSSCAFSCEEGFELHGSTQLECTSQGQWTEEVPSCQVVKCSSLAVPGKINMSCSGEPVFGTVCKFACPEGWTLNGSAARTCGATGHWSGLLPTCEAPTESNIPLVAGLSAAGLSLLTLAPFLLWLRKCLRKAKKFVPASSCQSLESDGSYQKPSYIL
Sequence of human RAR-related Orphan Receptor gamma (RORg), RORC (gene 6097) (P51449 whole entry, looked up, the tested form may be a part): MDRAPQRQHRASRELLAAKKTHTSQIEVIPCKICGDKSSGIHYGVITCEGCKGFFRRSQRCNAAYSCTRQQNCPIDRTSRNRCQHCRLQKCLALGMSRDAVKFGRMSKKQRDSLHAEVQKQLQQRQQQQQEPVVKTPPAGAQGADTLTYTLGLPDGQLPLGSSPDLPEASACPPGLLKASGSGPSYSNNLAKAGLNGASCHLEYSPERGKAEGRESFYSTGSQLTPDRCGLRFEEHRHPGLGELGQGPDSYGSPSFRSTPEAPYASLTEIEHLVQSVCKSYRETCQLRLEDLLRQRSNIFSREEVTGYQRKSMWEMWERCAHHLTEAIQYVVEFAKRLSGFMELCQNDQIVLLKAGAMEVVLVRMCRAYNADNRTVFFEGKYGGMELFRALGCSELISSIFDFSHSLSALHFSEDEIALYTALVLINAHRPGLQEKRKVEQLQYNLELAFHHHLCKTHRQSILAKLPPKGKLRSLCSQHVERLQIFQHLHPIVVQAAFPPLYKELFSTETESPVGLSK

Cc1ccc(C(C)(C)C)c(O)c1
inactive: [1] | [4] | [6] | [7] | [8]
active: [2] 23.3 µM | [3] 34.5 µM | [5] 34.7 µM

O=NO
inactive: [1] | [2] | [3] | [4] | [5] | [6] | [7] | [8]

Oc1ccccc1O
inactive: [1] | [2] | [4] | [6] | [8]
active: [3] 1.73 µM | [5] 4.66 µM | [7] 5.45 µM

CCCCCCCCCC[N+](C)(C)[O-]
inactive: [1] | [2] | [3] | [4] | [5] | [6] | [7] | [8]

CCCCc1nc2cccnc2n1Cc1ccc(-c2ccccc2-c2nnn[nH]2)cc1
active: [9] 21.4 µM
inactive: [1] | [2] | [4] | [5] | [6] | [7] | [8]

CN(C)C(=O)NC1(c2ccccc2)CCN(CCC[C@]2(c3ccc(Cl)c(Cl)c3)CCCN(C(=O)c3ccccc3)C2)CC1
inactive: [9] | [3] | [4] | [6] | [7]
active: [1] 3.94 µM | [2] 4.3 µM | [5] 7.06 µM | [8] 7.16 µM

CCN(CC)CCOc1ccc(C(=C(Cl)c2ccccc2)c2ccccc2)cc1
inactive: [1] | [2] | [9]
active: [3] 14.3 µM | [4] 18.9 µM | [5] 11.6 µM | [6] 9.04 µM | [7] 7.41 µM | [8] 10.9 µM

CC(=O)[C@@]1(O)CC[C@H]2[C@@H]3CCC4=CC(=O)CC[C@]4(C)[C@H]3CC[C@@]21C
inactive: [1] | [2] | [3] | [4] | [5] | [6] | [7] | [8]

C=CCc1ccc(OC)c(OC)c1
inactive: [1] | [3] | [4] | [5] | [6] | [7] | [8]
active: [2] 65.4 µM

O=[Si]=O
inactive: [1] | [2] | [9] | [4] | [5] | [6] | [7] | [8]

CCCC[C@H]1CN(CC2CCOCC2)C(=O)OC12CCN(C1(C)CCN(C(=O)c3c(C)ncnc3C)CC1)CC2
inactive: [1] | [2] | [3] | [4] | [5] | [6] | [7] | [8]

O=C1CCCCC1
active: [9] 48.4 µM
inactive: [1] | [2] | [3] | [4] | [5] | [6] | [7] | [8]

CCCCOC(=O)CCCCC(=O)OCCCC
inactive: [1] | [2] | [9] | [3] | [4] | [5] | [6] | [7] | [8]

COc1ccc(C(=O)Nc2nc3ccccc3c(NCc3ccccc3)c2C#N)cc1
inactive: [1] | [2] | [3] | [4] | [5] | [6] | [7] | [8]

Cc1cc(SC2=C(O)C[C@@](CCc3ccc(N)cc3)(C(C)C)OC2=O)c(C(C)(C)C)cc1CO
inactive: [1] | [2] | [3] | [4] | [5] | [6] | [7] | [8]

NC(=Nc1ccccc1)Nc1ccccc1
inactive: [1] | [2] | [4] | [5] | [6] | [7] | [8]

COc1ccc(OC(F)(F)F)cc1CN[C@H]1CCCN[C@H]1c1ccccc1
inactive: [1] | [2] | [4] | [6] | [8]
active: [3] 9.58 µM | [5] 20 µM | [7] 32.8 µM

CCCCCCCCCCCCCCOS(=O)(=O)O
inactive: [1] | [2] | [5] | [6] | [7] | [8]
active: [4] 28.1 µM

COC(=O)[C@H]1[C@H]2C[C@@H]3c4[nH]c5cc(OC)ccc5c4CCN3C[C@H]2C[C@@H](OC(=O)c2cc(OC)c(OC)c(OC)c2)[C@@H]1OC
active: [3] 16.9 µM | [5] 16.9 µM | [6] 5.85 µM | [7] 25.8 µM | [8] 16.9 µM
inactive: [1] | [2] | [9]

CCCCC(CC)COC(=O)CCCCCCCC(=O)OCC(CC)CCCC (configuration not stated)
inactive: [1] | [2] | [4] | [5] | [6] | [7] | [8]

CC(=O)O
inactive: [1] | [2] | [9] | [3] | [4] | [5] | [6] | [7] | [8]

CCCCC(CC)CO (configuration not stated)
inactive: [1] | [2] | [3] | [4] | [5] | [6] | [7] | [8]

O=C(O)CN(CC(=O)O)CC(=O)O
inactive: [1] | [2] | [3] | [4] | [5] | [6] | [7] | [8]

Nc1nc(=S)c2[nH]cnc2[nH]1
inactive: [1] | [2] | [9] | [4] | [5] | [6] | [7] | [8]

O=C1O[C@H]([C@H](O)CO)C(O)=C1O
inactive: [10] | [1] | [2] | [9] | [4] | [5] | [6] | [7] | [8]

CC(C)(O)c1ccc(CNC(=O)c2cccnc2Oc2ccc(F)cc2)cc1
inactive: [1] | [2] | [9] | [3] | [4] | [5] | [6] | [7] | [8]

O=C(O)c1cccnc1
inactive: [1] | [2] | [9] | [3] | [4] | [5] | [6] | [7] | [8]

NCCOCCOCCN
inactive: [1] | [2] | [4] | [5] | [6] | [7] | [8]

CC(=O)O[C@]1(C(C)=O)CC[C@H]2[C@@H]3C=C(Cl)C4=CC(=O)[C@@H]5C[C@@H]5[C@]4(C)[C@H]3CC[C@@]21C
active: [4] 32.8 µM | [7] 33.4 µM
inactive: [1] | [2] | [9] | [3] | [5] | [6] | [8]

N[C@@H](Cc1c[nH]c2ccccc12)C(=O)O
inactive: [2] | [9] | [3] | [4] | [5] | [6] | [7] | [8]

CC(=O)OCC(COC(C)=O)OC(C)=O
inactive: [1] | [9] | [3] | [4] | [5] | [6] | [7] | [8]

CSc1ccc(Oc2ccc(S(N)(=O)=O)cc2CN(C)C)cc1C
inactive: [1] | [3] | [4] | [5] | [6] | [7] | [8]

CCCCCCC(C=O)=Cc1ccccc1
active: [2] 65.6 µM and 39.1 µM | [5] 35 µM | [7] 36.7 µM | [8] 30.1 µM
inactive: [1] | [4] | [6]

CC(=O)CC(c1ccccc1)c1c(O)c2ccccc2oc1=O (configuration not stated)
inactive: [1] | [4] | [5] | [6] | [7] | [8]

O=C(NS(=O)(=O)/C=C/c1cccs1)c1ccc(F)cc1Br
inactive: [1] | [9] | [3] | [4] | [5] | [6] | [7] | [8]

COC(=O)CCCC(=O)OC
inactive: [1] | [4] | [5] | [6] | [7] | [8]

CCOCCOCCO
inactive: [1] | [3] | [4] | [5] | [6] | [7] | [8]

C=CCCCCCCCCCCCC
inactive: [1] | [4] | [5] | [6] | [7] | [8]
active: [2] 59.1 µM

O=C1c2c(O)cccc2Cc2cccc(O)c21
inactive: [2] | [9] | [3] | [4] | [5] | [6] | [7] | [8]

O=C1OC(c2ccc(O)cc2)(c2ccc(O)cc2)c2ccccc21
active: [4] 34.8 µM | [5] 14.1 µM | [6] 20 µM | [7] 31.1 µM
inactive: [1] | [9] | [3] | [8]
